G9a inh = qHTS Assay for Inhibitors of Histone Lysine Methyltransferase G9a. Histone-lysine N-methyltransferase EHMT2 (Homo sapiens), Q96KQ7. G9a H3K9 monomethylation, AlphaScreen, 2 h. Potency, µM (highest dose often 102 µM), inactives show at the top dose activity, negative = inhibition, actives largely listed as inhibitors. 350,000 tested, 8.8% active; also: potency is read from the fitted curve at half-maximal effect; % is scaled to controls: 0 for no effect and ±100 for the full control effect; nearly all actives have a fitted effect of over 75% in size
Target sequence (Q96KQ7 913-1193 limits assumed): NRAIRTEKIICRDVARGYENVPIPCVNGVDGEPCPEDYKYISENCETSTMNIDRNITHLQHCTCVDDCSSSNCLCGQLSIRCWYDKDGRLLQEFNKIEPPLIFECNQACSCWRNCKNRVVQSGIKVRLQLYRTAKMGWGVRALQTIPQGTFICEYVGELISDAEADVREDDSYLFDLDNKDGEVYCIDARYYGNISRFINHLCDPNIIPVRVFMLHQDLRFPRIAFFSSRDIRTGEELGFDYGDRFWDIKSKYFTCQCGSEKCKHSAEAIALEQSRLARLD
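Methyltransferase reactions run at room temperature for 2 h (20 nM enzyme, 500 nM biotin-H3K9 peptide, 20 uM SAM) after a 15 min compound preincubation; product detected by AlphaScreen beads and anti-H3K9me1 antibody.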
BAZ2B block = qHTS Assay for Inhibitors of BAZ2B. 360,000 tested, 4.4% active. AlphaScreen BAZ2B-H3K14Ac peptide displacement. Potency, µM (titrated, usually from 114 µM), without a hit: at the highest dose activity change, negative = inhibition, hits mostly inhibitors; also: potency is read from the fitted curve at half-maximal effect; % is scaled to controls: 0 for no effect and ±100 for the full control effect; nearly all actives have a fitted effect of over 60% in size
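In this displacement format the biotinylated H3(5-23) peptide acetylated at Lys14 serves as ligand at 50 nM, with BAZ2B at 50 nM in PBS pH 7.4 containing 0.01% Tween-20. Donor and acceptor beads are 10 ug/mL final.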
CtBP-E1A inh = qHTS Assay for Inhibitors of the CtBP/E1A Interaction | CtBP / adenovirus E1A interaction (AlphaScreen) | AlphaScreen GST-E1A/His-CtBP binding, 1536-well; stronger effect = lower value | activity change, % (no concentration beside the values) | 340,000 tested, 0.49% active; in the data active = activity change below about -65%; inconclusive = mostly about -30% to -63%; also: % is scaled to controls: 0 for no effect and ±100 for the full control effect
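In 5 uL wells, 23 nL compound meets equimolar GST-E1A and His-CtBP (5X stock 125 nM each) for 2 h, 37 °C. Beads (5X, 50 ug/mL) then 1 h, 37 °C, dark.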
HP1b chromo inh = HTS for Inhibitors of HP1-beta Chromodomain Interactions with Methylated Histone Tails. AlphaScreen HP1-beta / biotin-H3K9me3 peptide binding. Potency, µM (highest dose often 114 µM), inactives show top-dose activity change, negative = inhibition, most hits filed as inhibitors. 390,000 tested, 0.56% active. AID 540317, 2011; also: potency is read from the fitted curve at half-maximal effect; nearly all actives have a fitted effect of over 70% in size
Target sequence (P83916 whole entry, looked up): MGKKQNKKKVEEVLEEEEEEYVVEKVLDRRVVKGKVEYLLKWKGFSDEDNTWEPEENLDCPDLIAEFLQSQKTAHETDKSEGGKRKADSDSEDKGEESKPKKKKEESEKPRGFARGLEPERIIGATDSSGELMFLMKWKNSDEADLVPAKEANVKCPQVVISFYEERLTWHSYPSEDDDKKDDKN
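AlphaScreen: HP1-beta (50 nM) preformed 30 min with biotin-H3(1-18)K9me3 peptide (50 nM) in PBS pH 7.4, 0.01% Tween-20. Compound added for 30 min at RT, then streptavidin donor/nickel chelate acceptor beads (10 ug/mL) for 30 min.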
Six1-Eya2 blk = qHTS Assay for Inhibitors of the Six1/Eya2 Interaction | AlphaScreen GST-Six1/His-Eya2 binding, biochemical; stronger effect = lower value | activity change, % (concentration not given with the values) | 360,000 tested, 0.56% active | AID 651725, 2012; in the data active = activity change below about -65%; inconclusive = mostly about -30% to -63%; also: % is scaled to controls: 0 for no effect and ±100 for the full control effect
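GST-Six1 + His-Eya2 (5X stock: 250/500 nM); Tris pH 8.0, 300 mM NaCl, 0.05% BSA, 0.02% Tween 20; GSH donor/Ni acceptor beads; 1 h 37 °C dark; AlphaScreen readout.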
JMJD2A Tudor = qHTS Assay for Inhibitors of JMJD2A-Tudor Domain. AlphaScreen JMJD2A-Tudor / H3K4me3 peptide binding. AID 504339, 2011. Potency, µM (highest dose often 114 µM), for inactives: top-dose activity change, negative = inhibition, hits mostly inhibitors. 390,000 tested, 4.4% active; also: potency is read from the fitted curve at half-maximal effect; % is scaled to controls: 0 for no effect and ±100 for the full control effect; nearly all actives have a fitted effect of over 50% in size
Active calls of the source: *; [ ] = dose if it differs, or a comment. Compounds with a hit are over-represented: about 10% of the library has one in this group of screens. Unless noted, calls follow the shape of the dose curve; as a rule, active = well fitted inhibition curve with a large enough effect; inconclusive = small, poorly fitted or top-dose-only effect; inactive = no such curve, though single readings can be large or run the other way.

What do the screens show for `COC(=O)C1=CN(c2ccc(OC)cc2)C=C(C(=O)OC)C1c1ccc(C)c([N+](=O)[O-])c1`?
G9a inh: -3%[59 µM]; BAZ2B block: -34%; CtBP-E1A inh: -24; HP1b chromo inh: -7%; Six1-Eya2 blk: -16; JMJD2A Tudor: inconclusive

Results for CN1CCN(C(=O)CN(C)S(=O)(=O)c2ccc(F)cc2)CC1 ?
G9a inh: 0%; BAZ2B block: 5%; CtBP-E1A inh: 5; HP1b chromo inh: 16%; Six1-Eya2 blk: -2; JMJD2A Tudor: 1%

How did Cc1ccc(-n2nc3c(=O)n(CCCC(=O)NC4CCC(C)CC4)nc(C)c3c2C)cc1 (stereo not drawn) do in these assays?
G9a inh: 14%[59 µM]; BAZ2B block: -20%; CtBP-E1A inh: 2; HP1b chromo inh: 31%; Six1-Eya2 blk: 1; JMJD2A Tudor: -12%

How did COc1ccc2cc3cc(C(=O)N4CCN(c5ccccc5F)CC4)oc3nc2c1 do in these assays?
G9a inh: -19%[59 µM]; HP1b chromo inh: 18%; JMJD2A Tudor: -29%

How did Cc1[nH][nH]c(=O)c1C(c1cc(Br)ccc1O)c1c(C)[nH][nH]c1=O do in these assays?
G9a inh: inconclusive; BAZ2B block: -1%; HP1b chromo inh: 15%; Six1-Eya2 blk: -10; JMJD2A Tudor: -17%

How did Cc1occc(=O)c1OC(=O)Nc1ccc(Cl)c(Cl)c1 do in these assays?
G9a inh: inconclusive; BAZ2B block: -1%; CtBP-E1A inh: 5; HP1b chromo inh: 5%; Six1-Eya2 blk: 12; JMJD2A Tudor: 25µM*

How did Nc1c(C(=O)NCCc2ccccc2)nnn1CC(=O)Nc1ccc(Cl)cc1 do in these assays?
G9a inh: -8%[59 µM]; BAZ2B block: 10%[57.1 µM]; HP1b chromo inh: -7%; JMJD2A Tudor: -31%

How did CCCCN(CC)CCCNC(=O)CCN1N=C(c2ccc(OC)cc2)CCC1=O do in these assays?
G9a inh: 2%[59 µM]; BAZ2B block: 8%; HP1b chromo inh: -6%; JMJD2A Tudor: -2%

Results for CCN1CCOC(=O)C1CC(=O)Nc1cc(C)cc(C)c1 (stereo not drawn) ?
G9a inh: 3.5µM*; BAZ2B block: -12%; HP1b chromo inh: 28%; JMJD2A Tudor: -15%

Results for CN(C)c1ccc(N/C(=N\S(=O)(=O)c2cccs2)c2ccccc2)cc1 ?
G9a inh: 4.5µM*; BAZ2B block: 45µM*; HP1b chromo inh: inconclusive; Six1-Eya2 blk: inconclusive; JMJD2A Tudor: 45µM*

What do the screens show for `CSc1cccc(NS(=O)(=O)c2cn(C)c(C)n2)c1`?
G9a inh: -1%[59 µM]; BAZ2B block: -3%; HP1b chromo inh: 24%[57 µM]; JMJD2A Tudor: -3%

Results for CCN(CC)S(=O)(=O)c1ccc(N2CCOCC2)c(NC(=S)NC(=O)c2ccco2)c1 ?
G9a inh: 28µM*; BAZ2B block: -31%; CtBP-E1A inh: 14; HP1b chromo inh: inconclusive; Six1-Eya2 blk: 3; JMJD2A Tudor: inconclusive

What do the screens show for `COc1cc(/C=C2/C(=N)N3N=C(CC(=O)N4CCOCC4)SC3=NC2=O)ccc1OCc1ccccc1F`?
G9a inh: 13%; BAZ2B block: inconclusive; CtBP-E1A inh: -4; HP1b chromo inh: 39%; Six1-Eya2 blk: -6; JMJD2A Tudor: -26%

Results for CN(O)/C=C1\C(=O)Nc2ccccc21 ?
G9a inh: 50µM*; BAZ2B block: -6%; CtBP-E1A inh: 4; HP1b chromo inh: -9%; Six1-Eya2 blk: 15; JMJD2A Tudor: -28%

What do the screens show for `COc1cccc(NC(=O)/C=C/c2ccccc2[N+](=O)[O-])c1`?
G9a inh: inconclusive; BAZ2B block: inconclusive; CtBP-E1A inh: 7; HP1b chromo inh: -8%; Six1-Eya2 blk: -7; JMJD2A Tudor: -17%

Results for CN1CCN(C(=O)c2ccc(S(=O)(=O)Nc3ccccc3)cc2)CC1 ?
G9a inh: 6%[12.7 µM]; BAZ2B block: -1%; CtBP-E1A inh: 9; HP1b chromo inh: 51%; Six1-Eya2 blk: 2; JMJD2A Tudor: 11%

How did Cc1cc(-n2nc3ccccc3n2)c(O)c([N+](=O)[O-])c1 do in these assays?
G9a inh: 79µM*; BAZ2B block: -35%; CtBP-E1A inh: -2; HP1b chromo inh: -7%; Six1-Eya2 blk: 4; JMJD2A Tudor: -29%

What do the screens show for `Cc1ccc2nc(/C(C#N)=C/c3cccc(Br)c3)[nH]c2c1`?
G9a inh: 38%[59 µM]; BAZ2B block: -27%; HP1b chromo inh: -13%; JMJD2A Tudor: inconclusive

What do the screens show for `Cc1sc(-c2ccccn2)nc1OC(=O)c1ccc(Cl)cc1`?
G9a inh: inconclusive; BAZ2B block: 1%; CtBP-E1A inh: -7; HP1b chromo inh: -3%; Six1-Eya2 blk: -2; JMJD2A Tudor: 25µM*

Results for CCOC(=O)c1c(NC(=O)c2ccccc2)sc2c(O)c(CN(CC)CC)ccc12 ?
G9a inh: 50µM*; BAZ2B block: -8%; CtBP-E1A inh: 1; HP1b chromo inh: -5%; Six1-Eya2 blk: -1; JMJD2A Tudor: -22%

How did COCCN1CCc2nc(SCC(=O)Nc3ccc(Br)cc3)[nH]c(=O)c2C1 do in these assays?
G9a inh: -44%[59 µM]; BAZ2B block: 0%; HP1b chromo inh: 34%; JMJD2A Tudor: 2%

How did C[C@H](NC(N)=O)C(=O)Nc1ccc(N2CCOCC2)c(S(=O)(=O)Nc2ccc(Cl)cc2)c1 do in these assays?
G9a inh: 1µM*; BAZ2B block: inconclusive; CtBP-E1A inh: 1; HP1b chromo inh: inconclusive; Six1-Eya2 blk: 1; JMJD2A Tudor: inconclusive

Results for Cc1ccc(-n2c(-c3ccc(Cl)cc3)n[nH]c2=S)c(C)c1 ?
G9a inh: 5.6µM*; BAZ2B block: 11%[0.457 µM]; CtBP-E1A inh: 2; HP1b chromo inh: 17%; Six1-Eya2 blk: -2; JMJD2A Tudor: inconclusive

How did Cc1ccc(-n2cc(C(=O)Oc3cccc(C)c3)c3ccccc3c2=O)cc1 do in these assays?
G9a inh: 10%[59 µM]; BAZ2B block: 5%; HP1b chromo inh: 35%[57 µM]; JMJD2A Tudor: 5%

How did O=C(O)C1C2C=CC(CC2)C1C(=O)O (stereo not drawn) do in these assays?
G9a inh: 45µM*; BAZ2B block: 50µM*; CtBP-E1A inh: -6; HP1b chromo inh: 79µM*; Six1-Eya2 blk: -21; JMJD2A Tudor: -45%[57.1 µM]

Screening data deposited in PubChem BioAssay by National Center for Advancing Translational Sciences (NCATS).
